An excerpt weighted towards active compounds, which were near 3.6% of everything screened.
HepG2 tox-1: qHTS for Inhibitors of TGF-b: Cytotox Counterscreen; AID 588856, 2011; Potency, µM (highest dose often 46.1 µM), most hits filed as cytotoxic; HepG2 CAGA-GFP viability, ATP luminescence, 18 h; 410,000 tested, 0.76% active
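HepG2 CAGA-GFP cells (1000/well, DMEM with 1% FBS) received compound, then TGF-beta at 500 pg/mL final, and were incubated 18 hours at 37 degrees C. Viability was read by CellTiter-Glo luminescence. Media-only wells were set as complete cell-killing and DMSO as no toxicity.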
TGFb inhibitor: qHTS for Inhibitors of TGF-b; HepG2 CAGA-GFP TGF-b/SMAD3 reporter, GFP fluorescence, 18 h; TGF-beta stimulated, 500 pg/mL final; Potency, µM (highest dose often 46.1 µM), usual class: inhibitors; 410,000 tested, 1.2% active; AID 588855, 2011; further: nearly all actives have a fitted effect of over 65% in size
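HEPG2 CAGA-GFP, 1000 cells/well; 2 h settle, 37 C; cpd via pin tool; TGF-b 500 pg/mL final; 18 h, 37 C; GFP imaging ex488/em500-530; %Activity normalised to -TGF-b and +DMSO controls; CRC fit, curve class.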
Nrf2 block: Nrf2 qHTS screen for inhibitors; A549 ARE-Fluc reporter, luciferase luminescence, 18-24 h; Potency, µM (titrated, usually from 46 µM), hits mostly inhibitors; 360,000 tested, 2.1% active; AID 504444, 2011; further: nearly all actives have a fitted effect of over 60% in size
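Nrf2 function is reported as luminescence of an ARE-controlled luciferase in A549 cells. Compounds were tested at several concentrations, and a CellTiter-Fluor read on the same wells flagged cytotoxicity.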
Nrf2 ARE act: qHTS of Nrf2 Activators; 410,000 tested, 0.31% active; AREc32 ARE-luciferase reporter (MCF7-derived line), luminescence, 24 h; Potency, µM (highest dose often 46.1 µM), usual class: activators; AID 624171, 2012; further: nearly all actives have a fitted effect of over 65% in size
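Nrf2 activation is followed as ARE-luciferase induction in the AREc32 line after one day of compound treatment; luminescence is read with Steady-Glo.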
A549 viability: Nrf2 qHTS screen for inhibitors: counterscreen for cytotoxicity; A549 ARE-Fluc cells, CellTiter-Fluor viability, 18-24 h; Potency, µM (doses to about 46 µM), actives largely listed as inhibitors; 390,000 tested, 0.16% active; AID 504648, 2011
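Cytotoxicity counterscreen: CellTiter-Fluor fluorescence was measured in A549 ARE_Fluc cells after 18-24 h of compound exposure in a concentration series. The subsequent BugLite luminescent read reports ARE-luciferase activity.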
TGFb CAGA inh: qHTS for Inhibitors of TGF-b: Confirmation of Cherry Picks; Potency, µM (series often up to 46.1 µM), actives largely listed as inhibitors; HepG2 CAGA-GFP TGF-b reporter, GFP fluorescence, 18 h; cells stimulated with TGF-beta, 500 pg/mL; shares compounds with TGFb inhibitor; 1,600 tested, 63% active; further: nearly all actives have a fitted effect of over 65% in size
HepG2 tox-2: qHTS for Inhibitors of TGF-b: Cytotox Counterscreen for Cherry Picks; HepG2 CAGA-GFP viability, ATP luminescence, 18 h; cells stimulated with TGF-beta, 500 pg/mL; Potency, µM (top dose mostly 46.1 µM), hits mostly inhibitors; 1,600 tested, 27% active; AID 720535, 2013; shares compounds with TGFb inhibitor; further: nearly all actives have a fitted effect of over 70% in size
CCL64 TGFb inh: qHTS for Inhibitors of TGF-b: CCL64 Cells Orthogonal Assay for Cherry Picks | shares compounds with TGFb inhibitor | CCL64 CAGA-GFP reporter, TGF-b stimulated, GFP fluorescence, 18 h | Potency, µM (highest dose often 46.1 µM), most hits filed as inhibitors | 1,600 tested, 41% active; further: nearly all actives have a fitted effect of over 65% in size
COP TGFb inh: qHTS for Inhibitors of TGF-b: Hit Validation in HepG2 Cells using COP promoter. shares compounds with TGFb inhibitor. HepG2 COP-GFP TGF-b reporter, GFP fluorescence, 18 h; cells stimulated by added recombinant TGF-beta. Potency, µM (titrated, usually from 46.1 µM), actives largely listed as inhibitors. 1,600 tested, 3% active. AID 720537, 2013; further: nearly all actives have a fitted effect of over 70% in size
Hits are given with their value; n = inactive; u = inconclusive; x = not tested or not shown; [ ] = dose if it differs, or a comment. The call rests on the fitted dose curve; in most records, active means well fitted curve in the direction sought with a large enough effect; inconclusive means small, poorly fitted or top-dose-only effect, or another doubt; inactive means no such curve, though single readings can be large; an effect the other way counts as inactive or inconclusive.

SMILES | HepG2 tox-1 | TGFb inhibitor | Nrf2 block | Nrf2 ARE act | A549 viability | TGFb CAGA inh | HepG2 tox-2 | CCL64 TGFb inh | COP TGFb inh
COc1ccc(Nc2ccc(S(=O)(=O)N3CCCCC3)cc2[N+](=O)[O-])cc1Cl | n | n | u | n | n | x | x | x | x
O=C(NCCc1ccc(Cl)cc1)c1ccc(NC2=NC3CS(=O)(=O)CC3S2)cc1 (centres undefined) | n | n | n | n | n | x | x | x | x
CC(=O)Nc1ccc(S(=O)(=O)/N=C2\C(=O)c3ccccc3C([O-])=C2n2cc[n+](-c3ccccn3)c2)cc1 | n | u | n | n | n | x | x | x | x
COCCN1C(=O)c2[nH]nc(-c3ccccc3O)c2C1c1ccc(OC)cc1 (centres undefined) | n | n | n | n | n | x | x | x | x
COc1cc(/C=N/NC(=O)Cc2ccc(Br)cc2)cc(OC)c1O | n | n | n | n | n | x | x | x | x
CC(=O)N1CCN(c2ccc(NC(=S)NC(=O)COc3ccc(C(C)(C)C)cc3)cc2)CC1 | n | u | u | n | n | 4.61µM | u | n | n
CC(NC(=O)C1CCN(CCOc2ccc(Cl)cc2)CC1)c1cccc2ccccc12 (centres undefined) | 11.2µM | 6.31µM | x | n[9.22 µM] | x | 25.9µM | 18.4µM | u | n
COc1cccc(C2C3=C(N=c4s/c(=C\c5cccc(O)c5)c(=O)n42)c2ccccc2CC3)c1OC (centres undefined) | n | 17.8µM | n | n | u | 5.8µM | u | 2.91µM | n
Cc1cc(C(=O)N/N=C/c2c(C)nn(-c3ccccc3)c2C)c(C)o1 | n | n | n | n | n | x | x | x | x
O=C(N/N=C/c1cc(Cl)ccc1O)c1ccccc1Br | n | u | n | n | n | u | u | u | n
Cc1cccc(N2CCN(C(c3cccs3)c3nnnn3C(C)(C)C)CC2)c1C (centres undefined) | n | u | n | n | n | x | x | x | x
NC(=O)CC(NC(=O)Cc1cccc2ccccc12)c1ccc(N2CCc3ccccc3C2)c([N+](=O)[O-])c1 (centres undefined) | n | 12.6µM | u | n | u | u | u | u | n
COc1ccc(OC)c(/C=C/C(=O)Nc2ccc(OC)nc2)c1 | n | n | n | n | n | x | x | x | x
CCc1ccc(S(=O)(=O)c2nnn3c2nc(N2CCN(c4ccccc4)CC2)c2cc(Cl)ccc23)cc1 | n | n | n | n | n | x | x | x | x
CC(C)(C)C(=O)/C(=C/c1ccc(Cl)cc1)n1cncn1 | n | 10µM | u | u | n | 21µM | u | u | n
CC(C)C[C@H]1CN=C(Nc2ccccc2)N1CCc1cccc(F)c1 | n | 7.08µM | n | n | n | 5.8µM | u | 13µM | n
O=C1CCCc2c1nc(-c1ccccc1F)n2O | n | n | u | n | n | x | x | x | x
O=C1c2ccccc2NC(c2ccccc2Br)N1CCCN1CCOCC1 (centres undefined) | n | n | n | n | n | x | x | x | x
COCCCNC(=S)NNC(=O)Cn1nc(C)c(Br)c1C | n | n | n | n | n | x | x | x | x
CN(C)CCCN1c2ccc(O)cc2Sc2ccc(Cl)cc21 | n | n | x | n | x | x | x | x | x
Cc1ccc(C(C(=O)NC(C)(C)C)N(C(=O)CCC(=O)Nc2ccccn2)c2ccccc2F)cc1 (centres undefined) | n | n | n | n | n | x | x | x | x
COc1cc2c(cc1OC)C(COc1ccc([N+](=O)[O-])cc1)N(C(C)=O)CC2 (centres undefined) | n | u | u | n | n | x | x | x | x
COc1ccc(C2=NN(C(=O)COC(=O)c3ccc(S(C)(=O)=O)c([N+](=O)[O-])c3)C(c3ccco3)C2)cc1 (centres undefined) | 8.91µM | 8.91µM | n | n | n | u | u | 2.91µM | u
COc1ccc(N2CCN(c3ncnc4onc(-c5ccc(F)cc5)c34)CC2)cc1 | n | n | n | n | n | x | x | x | x
CCOc1cccc2sc(NC(=O)CCS(=O)(=O)c3ccccc3)nc12 | n | 14µM | n | u | n | 12µM | 23µM | 18µM | u
SMILES | HepG2 tox-1 | TGFb inhibitor | Nrf2 block | Nrf2 ARE act | A549 viability | TGFb CAGA inh | HepG2 tox-2 | CCL64 TGFb inh | COP TGFb inh
CCCCn1nc(NC(=O)c2cccc(Cl)c2)c2cc3ccccc3nc21 | n | n | n | n | n | x | x | x | x
CNC(=S)N/N=C/C1=CCC2CC1C2(C)C (centres undefined) | n | 1.1µM | n | n | n | u | n | u | n
O=C1C(NS(=O)(=O)c2cccs2)=C(N2CCN(Cc3ccccc3)CC2)C(=O)c2ccccc21 | 10µM | 8.9µM | n | n | n | u | n | n | n
C[C@H](NC(=O)c1nc[nH]c1C(=O)NCCCCCNC(=O)OC(C)(C)C)C(=O)OC(C)(C)C | n | u | u | n | n | n | n | u | n
CCC(=O)N1CCN(c2ccc(NC(=O)c3ccc([N+](=O)[O-])o3)cc2Cl)CC1 | n | 7.9µM | u | u | n | 3.7µM | 9.2µM | 21µM | n
Cc1nc(NCc2ccco2)c2c(C)c(C)sc2n1 | n | 7.9µM | x | n | u | 8.2µM | 5.2µM | n | n
CS/C(=N\S(=O)(=O)c1cccs1)Nc1ccc(F)c(Cl)c1 | n | 8.9µM | n | n | n | u | n | n | n
CCOc1ccc(-n2cc(C(=O)c3cc(Cl)ccc3O)cc(C#N)c2=O)cc1 | n | 12.6µM | n | n | n | n | u | u | n
CCOC(=O)c1sc2ncnc(OC)c2c1C | n | n | n | n | n | x | x | x | x
O=C(Nc1ccc(F)cc1)Nc1csc2ccccc12 | n | 14.1µM | u | n | u | u | u | u | n
CCOC(=O)c1cc(-c2ccc(Cl)cc2)nc2c1c(C)nn2CCC#N | n | n | u | n | n | x | x | x | x
CC(C)C[C@H]1CN=C(Nc2ccccc2)N1CCc1ccc(F)cc1 | n | 8.91µM | n | n | n | 7.31µM | u | 18.4µM | n

Compound activity from PubChem.
